Test results reported in PubChem BioAssay AID689 (Sanford-Burnham Center for Chemical Genomics, 2007).
Screen size: about 62,000 compounds; about 80 (0.1%) were called active. The rule behind the calls is not given here. A selection follows. Results with a measured potency or affinity are listed apart.

biological target: Ephrin type-A receptor 4 (Mus musculus) (UniProt Q03137); assay: EphA4 ligand-binding antagonists – biochemical, colorimetric, mouse EphA4, primary screen (AID 689); details: EphA4-AP binding to KYL peptide, pNPP A405, at 10 µM, active compounds read high
Sequence (Q03137 whole entry, looked up): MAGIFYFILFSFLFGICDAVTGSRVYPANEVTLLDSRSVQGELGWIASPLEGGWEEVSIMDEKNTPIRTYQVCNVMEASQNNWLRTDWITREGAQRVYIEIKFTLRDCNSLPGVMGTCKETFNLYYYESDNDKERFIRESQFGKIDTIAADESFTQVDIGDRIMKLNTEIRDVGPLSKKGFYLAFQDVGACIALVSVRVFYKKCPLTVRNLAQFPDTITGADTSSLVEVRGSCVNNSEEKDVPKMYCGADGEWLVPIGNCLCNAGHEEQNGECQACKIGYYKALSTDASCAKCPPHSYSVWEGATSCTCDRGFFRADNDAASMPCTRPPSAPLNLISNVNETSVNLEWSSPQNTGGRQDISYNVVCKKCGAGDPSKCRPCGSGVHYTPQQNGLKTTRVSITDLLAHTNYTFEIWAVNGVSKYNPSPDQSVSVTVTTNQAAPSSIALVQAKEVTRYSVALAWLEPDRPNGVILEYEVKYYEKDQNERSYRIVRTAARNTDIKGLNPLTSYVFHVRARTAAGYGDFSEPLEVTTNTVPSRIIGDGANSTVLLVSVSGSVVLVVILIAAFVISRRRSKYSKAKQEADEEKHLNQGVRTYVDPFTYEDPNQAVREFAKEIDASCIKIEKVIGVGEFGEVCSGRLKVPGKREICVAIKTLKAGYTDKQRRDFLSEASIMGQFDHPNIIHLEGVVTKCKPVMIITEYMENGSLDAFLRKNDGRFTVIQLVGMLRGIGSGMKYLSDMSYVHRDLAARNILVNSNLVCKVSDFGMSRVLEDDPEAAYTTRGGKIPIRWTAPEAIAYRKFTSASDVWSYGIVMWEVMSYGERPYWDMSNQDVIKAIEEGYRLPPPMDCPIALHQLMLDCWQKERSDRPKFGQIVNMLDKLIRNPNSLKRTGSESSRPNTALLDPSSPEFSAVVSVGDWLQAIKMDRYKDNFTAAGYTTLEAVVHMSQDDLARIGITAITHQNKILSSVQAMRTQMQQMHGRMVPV

inhibition, inactive:
CCOC(=O)C1CCCN(C(=O)COc2ccccc2O)C1 (stereo unspecified) -0.6%
CCN(CC)CCCN(Cc1cc2cc3c(cc2[nH]c1=O)OCCO3)C(=O)Nc1ccc(F)cc1 9.2%
COCCN(Cc1cc2cc3c(cc2nc1Cl)OCO3)C(=O)Nc1ccccc1OC -13.8%
Cc1ccc(-n2ncnc2-c2cccc(Cl)c2)cc1Cl 0.3% [this sample at 5 µg/mL]
COc1ccccc1-c1c(C(F)(F)F)oc2c(CN3CCCC3)c(O)ccc2c1=O -1.3% [this sample at 5 µg/mL]
CCCSC1=N/C(=C\c2ccsc2)C(=O)S1 -0.1%
O=C1SC(c2ccccc2)=N/C1=C/c1ccco1 -12.4%
COc1ccc(-c2nnc3n2N=C(C)CS3)cc1OC -3.7%
N#CC(C(=O)OC1CCCCC1)c1nc2ccccc2nc1N1CCOCC1 (stereo unspecified) -17.3%
CC1CCN(c2nc3ccccc3nc2C(C#N)C(=O)OC2CCCCC2)CC1 (stereo unspecified) 42.2%
COCCOC(=O)C(C#N)c1nc2ccccc2nc1N1CCCC1 (stereo unspecified) 20.7%
CCC(CC)COC(=O)C(C#N)c1nc2ccccc2nc1N1CCOCC1 (stereo unspecified) 48.9%
C=CCN1C(=O)[C@]2(c3ccccc31)C1CCCC=C1C(C#N)=C(N)C2(C#N)C#N (stereo partly specified) -6.6%
CC(=O)Nc1ccc(S(=O)(=O)N2CCN(C34CC5CC(CC(C5)C3)C4)CC2)cc1 -1.8%
COc1ccc(C(CC(=O)Nc2ccc(F)cc2)c2ccccc2)cc1 (stereo unspecified) -16.8%
O=C(CSc1nnc(-c2ccc(S(=O)(=O)N3CCOCC3)cc2)o1)c1ccccc1F -15.3%
CCOC(=O)c1c(NC(C)=O)sc2c1CCCNC2=O 12.2%
CCCCC(=O)Nc1sc2c(c1C(=O)OCC)CCC(C=O)=C2Cl -6.4%
CC(C)OP(=O)(c1ccc(N(C)C)cc1)C(O)c1ccncc1 (stereo unspecified) -19.9%
COc1ccc(N2CCN(C(=O)c3csc4ccccc34)CC2)cc1 -8.7%
Cc1ccc(S(=O)(=O)N(Cc2ccccc2)c2ccccc2C(=O)NCc2ccc(Cl)cc2)cc1 22% [this sample at 5 µg/mL]
COc1cc(C(=O)N2CCCN(c3nc4cc(C)ccc4cc3C#N)CC2)cc(OC)c1OC 1.5%
Cc1ccc2cc(C#N)c(N3CCCN(C(=O)C4CCCO4)CC3)nc2c1 (stereo unspecified) 2.7%
CCOc1ccc2oc(C)c(C(=O)OC(C)C)c2c1 -14.8% [this sample at 5 µg/mL]
O=S(=O)(c1ccc(Cl)cc1)N1CCN(c2ccccn2)CC1 11% [this sample at 5 µg/mL]
Cc1cc([N+](=O)[O-])nn1CC(=O)NNC(=S)Nc1ccc(Cl)cc1 -10.8%
COc1ccc(N2Cc3cccc(C(=O)N4CCOCC4)c3C2=O)cc1 7.2%
COc1ccc(N2Cc3cccc(C(=O)N4CCN(C(=O)c5ccco5)CC4)c3C2=O)cc1 11.2%
Cn1c(SCC(=O)N2CCOCC2)nc2cccnc21 2.2%
CCOC(=O)CSc1nnc(-c2ccc(Br)cc2)o1 5.7% [this sample at 5 µg/mL]
O=C(OCc1ccccc1)Sc1nnc(-c2ccc(Br)cc2)o1 -5.7% [this sample at 5 µg/mL]
Cc1cc2c(ccc3[nH]onc32)n1 16.7%
CC1=NN(c2ccccc2)C(=O)/C1=C/c1cc2cc(C)ccc2nc1N1CCCCC1 5.3%
O=C1OC(c2ccccc2)=N/C1=C\N1CCCCC1 -17.4%
Cc1ccc(C2=N/C(=C\N3CCCCC3)C(=O)O2)cc1 -3.3%
CN(C)/C(CN1CCOCC1)=C1\N=C(c2ccccc2)OC1=O -14%
CCn1c(SCC(=O)OC(C)C)nnc1-c1cccc(Cl)c1 -13.7%
C=CCNC(=O)c1ccc(N2C(=O)c3ccccc3C2=O)cc1 -9.3% [this sample at 5 µg/mL]
CCOC(=O)N1CCN(C(=O)CSCc2nc(-c3ccccc3C)oc2C)CC1 7.2%
CCOc1ccc(N(CC(=O)Nc2ccc3c(c2)OCCO3)S(=O)(=O)c2c(C)noc2C)cc1 -0.5%
O=C(C/C=N\OCc1c(Cl)cccc1Cl)Oc1ccc(Cl)cc1Cl -11.4%
Nc1ccc(NC(=O)c2ccccc2)c2c1C(=O)c1ccccc1C2=O -5.6%
Nc1ccc2c(c1)C(=O)C(=O)c1ccccc1-2 -16.9%
CC1CN(CC(=O)N2CCc3[nH]c4ccccc4c3C2)CC(C)O1 (stereo unspecified) -14.2%
CC(N=c1ccccn1C(=O)Nc1ccc(Cl)cc1)c1ccco1 (stereo unspecified) 6.6%
CN(C)c1ccc(N=Cc2nc(-c3ccccc3)oc2O)cc1 -7.6%
Oc1oc(-c2ccccc2)nc1C=Nc1ccccc1 1%
COc1ccc(C2C(C(=O)OCC(=O)N3CCCCC3)CCC(=O)N2c2ccc(OC)cc2)cc1 (stereo unspecified) -9.6%
COc1cc(NC(=O)c2ccc(NS(=O)(=O)c3c(C)noc3C)cc2)cc(OC)c1 -7.5%
Cc1ccccc1NC(=O)CSc1nnc(-c2ccco2)c(-c2ccco2)n1 32.3%
O=C(CSc1nnc(-c2ccco2)c(-c2ccco2)n1)Nc1ccccc1 41.7%
CS(=O)(=O)N1CCN(Cc2ccc(Cl)cc2)CC1 -10.7% [this sample at 5 µg/mL]
CC(C(=O)O)N1C(=O)/C(=C/c2ccc([N+](=O)[O-])cc2)SC1=S (stereo unspecified) 3.4% [this sample at 5 µg/mL]
CC(C)CN1C(=O)/C(=C/c2ccco2)SC1=S 30.2% [this sample at 5 µg/mL]
CC(C(=O)O)N1C(=O)/C(=C/c2ccc3c(c2)OCO3)SC1=S (stereo unspecified) 0.6% [this sample at 5 µg/mL]
CC(C)C(C(=O)O)N1C(=O)/C(=C/c2ccc3c(c2)OCO3)SC1=S (stereo unspecified) -2% [this sample at 5 µg/mL]
CCOC(=O)C1CCN(CCC(=O)Nc2cccc(Cl)c2)CC1 -3.9%
O=C(Cc1cccs1)Nc1nnc(Cc2ccc(F)cc2)s1 -11.3%
COc1ccc(Cc2nnc(NC(=O)c3cccs3)s2)cc1 -1.1%
O=C(NCCCN1CCOCC1)c1cccc(Cl)c1 -2.3% [this sample at 5 µg/mL]
O=C(COc1ccc(Cl)cc1Cl)Nc1ccc(NC(=O)COc2ccc(Cl)cc2Cl)cc1 -4.1% [this sample at 5 µg/mL]
O=C(c1ccccc1[N+](=O)[O-])N1CCN(C/C=C/c2ccccc2)CC1 -10.3% [this sample at 5 µg/mL]
CCOc1cc(/C=C2/SC(=S)N(CC)C2=O)ccc1OCc1ccccc1Cl 5% [this sample at 5 µg/mL]
Cn1c2ccc(Cl)cc2c2nc3ccccc3nc21 -1.5%
CCn1c2ccccc2c2nc3ccccc3nc21 40.1%
Cc1cc(NC(=O)CSc2nnc(C3COc4ccccc4O3)o2)no1 (stereo unspecified) -5.5%
N#CC1=C(N)C(C#N)(C#N)C(c2cccnc2)C2CCCC=C12 (stereo unspecified) -10%
O=C1/C(=C/C=C/c2ccccc2)SC(=S)N1c1cccc(C(F)(F)F)c1 3.3% [this sample at 5 µg/mL]
COC(=O)CN1C(=O)/C(=C\C=C\c2ccccc2)SC1=S 7.7% [this sample at 5 µg/mL]
CCCN1C(=O)/C(=C/c2c(NCCCOC(C)C)nc3c(C)cccn3c2=O)SC1=S 38.4%
CCOCCCNc1nc2c(C)cccn2c(=O)c1/C=C1\SC(=S)N(CC(C)C)C1=O -4.7%
COc1ccc(/C=C/C(=O)CC(=O)C(Cl)(Cl)Cl)cc1 5.9% [this sample at 5 µg/mL]
Cc1nnc(NC(=O)c2sc3nc(-c4cccs4)cc(C(F)(F)F)c3c2N)s1 3.5%
Cc1c(C(=O)Nc2nccs2)sc2nc(-c3cccs3)cc(C(F)(F)F)c12 33%
CC(=O)c1cccc(NS(=O)(=O)c2cc(OCC(N)=O)c(C)cc2Cl)c1 -4%
CCOC(=O)C1=C(C)N(CCOC)C(=O)/C1=C\c1sccc1C -1.6% [this sample at 5 µg/mL]
Cc1cc(OCC(=O)O/N=C(\N)Cc2cccs2)ccc1Br -4.6%
CCSc1nnc(NC(=O)C(C)C)s1 -5.3%
CCSc1nnc(NC(=O)C(CC)(C(F)(F)F)C(F)(F)F)s1 -7.4%
Clc1ccc(CN2CCN(/N=C/c3ccc(Cl)c(Cl)c3)CC2)cc1 6% [this sample at 5 µg/mL]
Cn1nnnc1SCC(=O)c1ccco1 23.3%
Cc1ccc2nc(CSc3nc(C)cc(C)c3C#N)[nH]c2c1 5.6%
Cc1ccc(N2C(=O)c3n[nH]c(C)c3C2c2cccnc2)cc1 (stereo unspecified) -11.4%
Cc1ccc(NC2=Nc3ccccc3N3C2=Nc2c(c(C)nn2-c2ccccc2)C3c2ccc(O)c(O)c2)cc1 (stereo unspecified) 27.8%
Cc1cccc(NC2=Nc3ccccc3N3C2=Nc2c(c(C)nn2-c2ccccc2)C3c2ccc(O)c(O)c2)c1 (stereo unspecified) 37%
Cc1nn(-c2ccccc2)c2c1C(c1ccc(O)c(O)c1)N1C(=N2)C(Nc2ccccc2)=Nc2ccccc21 (stereo unspecified) 23.4%
